# This is a sample that favours compounds with a hit; in the whole collection about 6.8% have one here.
# Pf Dd2 inh: P. falciparum Dd2 growth inhibition | SYBR Green, 72 h; stronger effect = lower value | activity change, % at 10 µM | 2.3% of 94,000 active | AID 1159554; in the data active = activity change below about -80%; inconclusive = no clear call, values can overlap the other calls
# C diff HTS: inhibitors of Clostridium difficile growth; 0.25% of 86,000 active; growth activity, negative = inhibition, % at 16 µg/mL (by protocol); Clostridium difficile clinical isolate growth, OD600, 24 h; stronger effect = lower value;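 active = mean growth activity at or below -80% and every replicate also at or below -80%; inconclusive = mean at or below -80% but some replicate above -80%; inactive = mean growth activity above -80%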;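 also: 0% = DMSO wells and -100% = levofloxacin 16 µg/mL wells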
# T cruzi growth-1: inhibitors of T. cruzi proliferation | AID 624255 | 5.9% of 77,000 active | T. cruzi beta-gal in NIH3T3, GalScreen luminescence, 90 h | inhibition, % at 8.34 µM;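 active = mean inhibition above about 93%, with at least 55% of replicates each passing it, limit read from the data, passing the limit was not always enough; inconclusive = only one of those two conditions holds; inactive = neither condition holds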
# T cruzi growth-2: blocks T. cruzi growth in NIH3T3 host cells. T. cruzi beta-gal in NIH3T3, GalScreen luminescence, 90 h. inhibition, % at 8.35 µM. 72% of 5,600 active. AID 651739. shares compounds with T cruzi growth-1;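 active = mean replicate inhibition above about 95% and at least 55% of replicates individually reaching it, limit read from the data; inconclusive = only one of the two criteria is met; inactive = neither criterion is met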
# T cruzi growth-3: inhibitors of T. cruzi proliferation | shares compounds with T cruzi growth-1 | inhibition, % at 2.09 µM | 21% of 5,600 active | T. cruzi beta-gal in NIH3T3, GalScreen luminescence, 90 h;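 active = mean inhibition above about 95%, with at least 55% of replicates also reaching it, limit read from the data; inconclusive = meets just one of the two conditions; inactive = meets neither condition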;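 also: plate controls were neutral control median for no effect and positive control median for full effect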
# 3T3 cytotox: NIH/3T3 (mouse) viability loss; cytotoxicity (signal decrease), % at 8.35 µM; NIH/3T3 viability, CellTiter-Glo ATP luminescence, 90 h; shares compounds with T cruzi growth-1; AID 651742; 14% of 5,600 active;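 active = mean signal decrease across replicates above about 35% based on untreated-well scatter, with enough replicates individually passing, limit read from the data; inconclusive = no rule stated though some were filed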;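 also: 0% = median of neutral control wells and 100% = median of positive control wells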
# 3T3 cytotox 2: cytotoxicity in mouse NIH/3T3 fibroblasts | shares compounds with T cruzi growth-1 | NIH/3T3 viability, CellTiter-Glo ATP luminescence, 90 h | inhibition, % at 24.9 µM | 56% of 5,600 active | AID 651744;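 active = mean loss of cell viability signal at or above a set limit, and enough replicates individually reaching it; inconclusive = meets only the mean limit or only the replicate share; inactive = meets neither condition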;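 also: 0% = median of neutral control wells and 100% = median of positive control wells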
# Active calls of the source: *; ? = inconclusive; . = no result shown; + = active, no number; ! = not active in a repeat.
SMILES,Pf Dd2 inh,C diff HTS,T cruzi growth-1,T cruzi growth-2,T cruzi growth-3,3T3 cytotox,3T3 cytotox 2
CO[C@@H]1CN(C)C(=O)c2cc(NC(=O)c3nc4ccccc4s3)ccc2OC[C@@H](C)NC[C@H]1C,-30.4,.,-56.0,.,.,.,.
C[C@H](CO)N1C[C@H](C)[C@H](CN(C)Cc2ccccn2)Oc2ncc(C#CC3CC3)cc2C1=O,16.0,4.2,72.7,.,.,.,.
CC(C)CC#Cc1ccc([C@@H]2[C@H]3CN(C(=O)NC4CCCC4)CC(=O)N3[C@H]2CO)cc1,-69.0,56.0,.,.,.,.,.
COc1ccc(-c2ccc([C@H]3[C@@H](CO)N4CCCCN(S(=O)(=O)c5cccs5)C[C@H]34)cc2)cc1,-61.2,-2.7,104.6*,105.7*,55.0,31.3,104.8*
CN(C)CC#Cc1ccc([C@H]2[C@@H](CO)N3C(=O)CN(C(=O)c4cccnc4)C[C@H]23)cc1,14.4,-3.9,.,.,.,.,.
C[C@@H]1CN([C@@H](C)CO)S(=O)(=O)c2ccc(C#Cc3cccc(F)c3)cc2O[C@H]1CN(C)S(=O)(=O)c1ccccc1F,-79.2,13.2,112.3*,110.4*,?,8.4,34.4*
CN1[C@@H]2c3ccc(C4=CCCCC4)c(=O)n3C[C@@H]2[C@@H](CO)[C@@H]1C(=O)NCc1ccccc1,-8.9,-1.6,102.7*,96.4*,30.0,10.1,7.4
COc1ccc(S(=O)(=O)N(C)C[C@@H]2Oc3ccc(NC(=O)Cn4cnnn4)cc3C(=O)N([C@H](C)CO)C[C@H]2C)cc1,-23.5,-1.1,104.9*,51.9,-4.8,-13.9,10.3
CO[C@H]1CN(C)C(=O)c2cc(NC(=O)c3nc4ccccc4s3)ccc2OC[C@H](C)NC[C@H]1C,-54.0,.,-52.3,.,.,.,.
CC(C)NC(=O)Nc1ccc2c(c1)C(=O)N(C)[C@H]1CC[C@@H](CC(=O)NC3CCCCC3)O[C@@H]1CO2,2.5,2.6,-8.8,.,.,.,.
C[C@H](CO)N1C[C@H](C)[C@@H](CN(C)C(=O)Nc2ccc(C(F)(F)F)cc2)Oc2ccc(NC(=O)Nc3ccccc3)cc2CC1=O,-64.2,14.8,20.3,.,.,.,.
O=S(=O)(c1ccc(F)cc1)N1CCCCN2[C@H](C1)[C@H](c1ccc(C#CC3CCCC3)cc1)[C@@H]2CO,6.3,1.2,116.2*,97.4*,87.3,27.1,53.6*
CCCC#Cc1ccc2c(c1)O[C@@H](CN(C)S(=O)(=O)c1cccc(F)c1)[C@H](C)CN([C@H](C)CO)S2(=O)=O,-22.2,4.0,123.4*,106.2*,84.1,50.8*,96.4*
CC(C)C#Cc1ccc([C@@H]2[C@H]3CN(S(=O)(=O)c4ccccc4)CC(=O)N3[C@H]2CO)cc1,-17.8,-3.4,.,.,.,.,.
C[C@@H]1CCCCO[C@H](CN(C)Cc2ccc3c(c2)OCO3)[C@H](C)CN([C@H](C)CO)C(=O)c2cc(NC(=O)Nc3ccccc3)ccc2O1,?,20.2,114.1*,?,102.8*,9.8,103.9*
CC(C)CC#Cc1ccc2c(c1)O[C@@H](CN(C)Cc1ccc3c(c1)OCO3)[C@@H](C)CN([C@H](C)CO)S2(=O)=O,-36.1,26.5,92.7,.,.,.,.
C/C=C/c1ccc2c(c1)O[C@H](CN(C)Cc1ccccc1)[C@H](C)CN([C@H](C)CO)S2(=O)=O,15.3,2.0,67.1,.,.,.,.
O=C(N[C@@H]1CC[C@@H](CCNS(=O)(=O)c2ccc(F)cc2)O[C@@H]1CO)C1CCCC1,13.2,-0.4,.,.,.,.,.
COc1cccc(C(=O)Nc2ccc3c(c2)OC[C@@H](C)N(CCc2ccccc2)C[C@@H](C)[C@H](OC)CN(C)C3=O)c1,-36.9,.,117.6*,103.2*,76.7,10.2,-4.7
COc1cccc(NC(=O)N(C)C[C@@H]2OCc3cnnn3CCCC(=O)N([C@@H](C)CO)C[C@@H]2C)c1,-0.1,.,11.1,.,.,.,.
CCCC#Cc1ccc2c(c1)O[C@H](CN(C)Cc1ccccc1)[C@@H](C)CN([C@@H](C)CO)S2(=O)=O,-22.1,.,.,.,.,.,.
C[C@H]1CN([C@@H](C)CO)C(=O)c2cc(C#Cc3ccccn3)cnc2O[C@H]1CN(C)Cc1ccncc1,10.9,-1.2,44.0,.,.,.,.
N#C[C@@H]1[C@@H](c2ccc(C#CCC3CCCC3)cc2)[C@H](CO)N1C(=O)c1ccccn1,-23.8,-5.7,96.7*,?,111.5*,-1.3,106.7*
C[C@@H]1CN([C@@H](C)CO)C(=O)c2cc(N(C)C)ccc2O[C@@H](C)CCCCO[C@H]1CN(C)S(=O)(=O)c1cccs1,-50.7,-4.0,40.3,.,.,.,.
CCS(=O)(=O)Nc1ccc2c(c1)C(=O)N(C)C[C@H](OC)[C@@H](C)CN(CC1CCCC1)[C@@H](C)CO2,-48.5,0.7,-2.1,.,.,.,.
SMILES,Pf Dd2 inh,C diff HTS,T cruzi growth-1,T cruzi growth-2,T cruzi growth-3,3T3 cytotox,3T3 cytotox 2
CC(C)CC#Cc1ccc([C@H]2[C@@H](CO)N3CCCCN(C(=O)NC4CCCC4)C[C@@H]23)cc1,2.3,-26.7,118.0*,110.0*,79.0,19.4,103.6*
C[C@H](CO)N1C[C@H](C)[C@H](CN(C)CC2CC2)Oc2ccc(NS(C)(=O)=O)cc2CC1=O,18.3,-2.6,-6.3,.,.,.,.
C[C@@H]1CN([C@@H](C)CO)C(=O)c2cc(C#Cc3ccccn3)cnc2O[C@H]1CN(C)Cc1ccncc1,22.3,-4.3,?,108.0*,56.1,16.9,17.3
C[C@@H]1CN([C@@H](C)CO)S(=O)(=O)c2ccc(C#CC3CC3)cc2O[C@H]1CN(C)C(=O)c1ccccc1,-66.6,2.3,?,?,52.5,29.0,48.0*
C[C@@H]1CN([C@@H](C)CO)C(=O)c2cc(NC(=O)Nc3ccccc3)ccc2O[C@@H](C)CCCCO[C@H]1CN(C)Cc1ccccc1,-66.6,.,.,.,.,.,.
CC(C)NC(=O)Nc1ccc2c(c1)C(=O)N([C@H](C)CO)C[C@H](C)[C@@H](CN(C)C(=O)Nc1cccc3ccccc13)OCCCC[C@@H](C)O2,-53.5,-4.7,21.0,.,.,.,.
C[C@@H]1CN([C@H](C)CO)C(=O)c2cccc(NC(=O)Nc3ccc(F)cc3)c2O[C@@H]1CN(C)C,-1.9,6.5,.,.,.,.,.
Cc1ccc(-c2ccc3c(c2)O[C@@H](CN(C)Cc2cccnc2)[C@@H](C)CN([C@H](C)CO)S3(=O)=O)cc1,-65.7,2.9,104.0*,107.5*,101.8*,62.2*,31.5*
C[C@H]1CN([C@@H](C)CO)S(=O)(=O)c2ccc(C#Cc3ccccc3F)cc2O[C@H]1CN(C)C(=O)Cc1ccncc1,-75.9,-2.5,.,.,.,.,.
C[C@@H]1CCCCO[C@@H](CN(C)S(=O)(=O)c2ccc(F)cc2)[C@H](C)CN([C@@H](C)CO)C(=O)c2cc(NC(=O)NC3CCCCC3)ccc2O1,-20.6,20.6,56.9,.,.,.,.
CCS(=O)(=O)N1CCCCN2[C@H](C1)[C@@H](c1ccc(C#Cc3ccccn3)cc1)[C@@H]2CO,26.3,-8.9,94.7,.,.,.,.

# Compound activity from PubChem BioAssay.
